The values that follow come from ChEMBL document CHEMBL3988442, “University of Dundee, Small-Polar-MMV Screening Library” (2021).

In one test the target is T1, Aspartate--tRNA(Asp/Asn) ligase (Mycobacterium tuberculosis (strain ATCC 25618 / H37Rv)) (UniProt P9WFW3). Also: in the data most compounds retested in dose-response had high values.
T1 sequence (whole entry): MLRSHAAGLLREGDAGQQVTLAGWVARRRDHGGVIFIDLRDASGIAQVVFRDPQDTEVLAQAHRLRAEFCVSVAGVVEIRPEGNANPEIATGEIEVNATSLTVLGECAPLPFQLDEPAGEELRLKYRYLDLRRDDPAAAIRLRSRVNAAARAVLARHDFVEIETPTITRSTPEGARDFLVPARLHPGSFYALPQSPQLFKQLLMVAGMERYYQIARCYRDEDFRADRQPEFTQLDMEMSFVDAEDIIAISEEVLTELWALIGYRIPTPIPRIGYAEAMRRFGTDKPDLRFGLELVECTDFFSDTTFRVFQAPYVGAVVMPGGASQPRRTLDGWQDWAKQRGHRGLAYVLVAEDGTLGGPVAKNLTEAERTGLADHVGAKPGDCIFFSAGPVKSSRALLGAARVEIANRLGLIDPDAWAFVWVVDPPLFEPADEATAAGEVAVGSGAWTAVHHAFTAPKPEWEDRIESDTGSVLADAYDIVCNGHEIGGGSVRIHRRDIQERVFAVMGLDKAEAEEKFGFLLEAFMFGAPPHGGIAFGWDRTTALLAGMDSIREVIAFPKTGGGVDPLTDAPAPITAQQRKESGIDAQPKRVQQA
The test is described as follows: Assay for Asp RNA synthetase-1 from Mycobacterium tuberculosis. It counts as functional. Also noted: scale not given: direction of the effect not stated beside the values. The settings on record: 30 µM.
On to `O=C(c1cc[nH]n1)N1CCC(Nc2cccnn2)CC1`, for which the Percent Effect was -8.36%.
In the case of `COc1cccc(C(=O)NCCCN2CCc3ccccc3C2)c1OC`, the Percent Effect is -2.13%.
With `Cn1cccc1C(=O)NCc1cnc2n1CCN(C(=O)N1CCCC1)C2`, the Percent Effect is -0.495%.
The same measure, in the same setting: with `COc1ccccc1C(=O)NC(CC(=O)O)c1cccs1` (stereo not given) the figure was 5.75%; with `Cc1nc(N2CCCCC2)ncc1-c1cc(O)[nH]n1`, -0.348%.
The same measure, in the same setting: in the case of `CC(C)c1ccc(O)c(C(=O)N2CCN(Cc3cscn3)CC2)c1` it was -0.175%; in that of `O=C1COC2(CCN(CC3CC3)CC2)CN1c1ccccc1`, -0.547%; in that of `COc1ccc(C(C)NC(=O)NCCCn2cncn2)cc1F` (stereo not given), 7.3%.
As for `CCOCC1CN(Cc2cnn(C)c2)Cc2ncn(CC3CC3)c21` (stereo not given), the Percent Effect was 2.64%.
The same measure, in the same setting: with `CN(C)C(=O)CO[C@@H]1CC[C@H]2[C@H]1OCCN2C(=O)C1CCOCC1` the figure was -1.59%; with `O=C(NCc1ccoc1)Nc1ccc(CN2CCOC2=O)cc1`, -3.73%; with `CCOC(=O)c1sc2ccsc2c1CNC(=O)CC`, 1.08%.
As for `CN1CC(c2ccccc2)CC12CCN(C(=O)c1cncc(Cl)c1)CC2` (stereo not given), the Percent Effect was determined as 0.408%.
Take `Cn1cc(CC2CCN(C(=O)NCCc3cccc(O)c3)C2)cn1` (stereo not given): the Percent Effect is -5.03%.
On the same count and under the same terms, in the case of `CN(C)c1cc(C(=O)N2CCN(c3cnccn3)CC2)ccn1` it was -1.5%.
On to `Cc1noc([C@@H]2CCCN2C(=O)C2CCN(C(=O)C3CCC3)CC2)n1`, for which the Percent Effect is 6.9%.
For the compound `Cn1ccnc1C(NCc1csc(Br)c1)c1ccccc1` (stereo not given), the Percent Effect was -0.175%.
In the case of `Cc1nc(CN2CCOC(CN(C)c3cccnn3)C2)cs1` (stereo not given), the Percent Effect was -1.09%.
As to `CCc1ccc(C2CCCCCN2Cc2nc(CCOC)no2)o1` (stereo not given), the Percent Effect amounted to 10.6%.
Still for that read-out and setting: in the case of `CN1CCN(CC2CC2)C(=O)c2cnc(N3CCCC3)nc21` it was -0.103%; in that of `CN(C)C(=O)C1CN(Cc2cscn2)CCN(S(C)(=O)=O)C1` (stereo not given), 0.521%.
Consider `CC(Cc1ccco1)NC(=O)Nc1cnn(CC(N)=O)c1` (stereo not given), for which the Percent Effect turned out to be 2.29%.
As for `CCn1cc(NC(=O)NCC(O)c2ccccc2)cn1` (stereo not given), the Percent Effect was -0.4%.
Same read-out and setting: with `Cc1ccc(NC2CCN(C(=O)Cn3nc(C)cc3C)CC2)nn1` the figure was -3.3%; with `Cc1noc(C(C)C)c1C(=O)NCCN1CCCCCC1=O`, 2.13%.
Still for that read-out and setting: with `Cc1cnn(CCNCc2csc(-c3ccc(F)cc3)n2)c1` the figure was -1.03%; with `Cc1noc(C2CCCN(C(=O)c3ccc(Br)cc3F)C2)n1` (stereo not given), -4.41%.
Regarding `Cn1ccnc1CN1C[C@@H](CN2CCC(CO)CC2)[C@@H](CO)C1`, the Percent Effect was -1.77%.
The same measure, in the same setting: in the case of `COc1ccc(CN2C[C@@H](N(C)Cc3ccco3)[C@H]3OCCC[C@H]32)cc1` it was 0.632%.
Same read-out and setting: with `CCOc1ncccc1C(=O)NCCN(CC)C1CC1` the figure was 0.335%.
Still for that read-out and setting: with `COc1ccc(CNCc2ccc(N3CCCCC3)nc2)cc1OC` the figure was 1.06%; with `Cc1nc(C2CCCN(C(=O)COCc3ccccc3Cl)C2)no1` (stereo not given), 1.96%.
In the case of `CN(Cc1ccccc1)CC1(O)CCCN(CC(C)(C)C)C1=O` (stereo not given), the Percent Effect is -7.46%.
On the same count and under the same terms, in the case of `N#CC1(C(=O)Nc2ccc(OC(F)F)cc2)CCCC1` it was 3.4%; in that of `COc1cccc2c1OCC(C(=O)N1CCN(S(C)(=O)=O)CC1)C2` (stereo not given), -3.14%; in that of `COc1cccc2c1OCC(CNC(=O)CCCN1CCOCC1)C2` (stereo not given), 4.84%.
As for `COc1ccc(C(O)CNC(=O)NCc2csc(C)n2)cc1` (stereo not given), the Percent Effect was -1.2%.
Regarding `Cn1cnc2c(N3CCCC3)nc(C3CCNCC3)cc21`, the Percent Effect was 3.17%.
For `CC(Cn1cccn1)NC(=O)Nc1nccs1` (stereo not given), the Percent Effect is -0.364%.
In the case of `Cc1noc([C@H]2CC[C@@H]3[C@@H](CCN3S(C)(=O)=O)O2)n1`, the Percent Effect was 2.38%.

A further test concerns the target Shiga toxin 2 (Escherichia coli O157:H7) (UniProt P09385+P09386). The test can be described thus: E. coli 0.157:H7 Shiga Toxin SOP - stx2 screening assay. It is filed as functional. Also noted: scale not given: direction of the effect not stated beside the values. The settings on record: 30 µM.
For the compound `O=C(c1cc[nH]n1)N1CCC(Nc2cccnn2)CC1`, the Percent Effect was -20.2%.
Take `COc1cccc(C(=O)NCCCN2CCc3ccccc3C2)c1OC`: the Percent Effect was -9.33%.
The same measure, in the same setting: with `Cn1cccc1C(=O)NCc1cnc2n1CCN(C(=O)N1CCCC1)C2` the figure was -94.8%; with `COc1ccccc1C(=O)NC(CC(=O)O)c1cccs1` (stereo not given), -32.6%.
Turning to `Cc1nc(N2CCCCC2)ncc1-c1cc(O)[nH]n1`, the Percent Effect is -1.17%.
Same read-out and setting: in the case of `CC(C)c1ccc(O)c(C(=O)N2CCN(Cc3cscn3)CC2)c1` it was -7.95%; in that of `O=C1COC2(CCN(CC3CC3)CC2)CN1c1ccccc1`, 5.01%; in that of `COc1ccc(C(C)NC(=O)NCCCn2cncn2)cc1F` (stereo not given), -14.5%.
`CCOCC1CN(Cc2cnn(C)c2)Cc2ncn(CC3CC3)c21` (stereo not given): the Percent Effect was determined as 3.02%.
As for `CN(C)C(=O)CO[C@@H]1CC[C@H]2[C@H]1OCCN2C(=O)C1CCOCC1`, the Percent Effect was -10.1%.
Still for that read-out and setting: in the case of `O=C(NCc1ccoc1)Nc1ccc(CN2CCOC2=O)cc1` it was -75.3%.
On the same count and under the same terms, with `CCOC(=O)c1sc2ccsc2c1CNC(=O)CC` the figure was -9.72%; with `CN1CC(c2ccccc2)CC12CCN(C(=O)c1cncc(Cl)c1)CC2` (stereo not given), 12.5%.
As for `Cn1cc(CC2CCN(C(=O)NCCc3cccc(O)c3)C2)cn1` (stereo not given), the Percent Effect is -12.2%.
Still for that read-out and setting: in the case of `CN(C)c1cc(C(=O)N2CCN(c3cnccn3)CC2)ccn1` it was 3.8%; in that of `Cc1noc([C@@H]2CCCN2C(=O)C2CCN(C(=O)C3CCC3)CC2)n1`, -35.4%.
Turning to `Cn1ccnc1C(NCc1csc(Br)c1)c1ccccc1` (stereo not given), the Percent Effect is -3.96%.
As for `Cc1nc(CN2CCOC(CN(C)c3cccnn3)C2)cs1` (stereo not given), the Percent Effect turned out to be 7.32%.
Same read-out and setting: in the case of `CCc1ccc(C2CCCCCN2Cc2nc(CCOC)no2)o1` (stereo not given) it was -30.6%.
On the same count and under the same terms, with `CN1CCN(CC2CC2)C(=O)c2cnc(N3CCCC3)nc21` the figure was -25.1%; with `CN(C)C(=O)C1CN(Cc2cscn2)CCN(S(C)(=O)=O)C1` (stereo not given), -12.3%; with `CC(Cc1ccco1)NC(=O)Nc1cnn(CC(N)=O)c1` (stereo not given), -8.5%.
Same read-out and setting: in the case of `CCn1cc(NC(=O)NCC(O)c2ccccc2)cn1` (stereo not given) it was -5.7%; in that of `Cc1ccc(NC2CCN(C(=O)Cn3nc(C)cc3C)CC2)nn1`, 28.3%.
`Cc1noc(C(C)C)c1C(=O)NCCN1CCCCCC1=O`: the Percent Effect was -4.24%.
As to `Cc1cnn(CCNCc2csc(-c3ccc(F)cc3)n2)c1`, the Percent Effect was 13.4%.
Regarding `Cc1noc(C2CCCN(C(=O)c3ccc(Br)cc3F)C2)n1` (stereo not given), the Percent Effect came to 20.7%.
The same measure, in the same setting: with `Cn1ccnc1CN1C[C@@H](CN2CCC(CO)CC2)[C@@H](CO)C1` the figure was 12.7%.
For `COc1ccc(CN2C[C@@H](N(C)Cc3ccco3)[C@H]3OCCC[C@H]32)cc1`, the Percent Effect is 4.78%.
For `CCOc1ncccc1C(=O)NCCN(CC)C1CC1`, the Percent Effect turned out to be 9.33%.
Same read-out and setting: in the case of `COc1ccc(CNCc2ccc(N3CCCCC3)nc2)cc1OC` it was -82.1%; in that of `Cc1nc(C2CCCN(C(=O)COCc3ccccc3Cl)C2)no1` (stereo not given), 5.07%.
`CN(Cc1ccccc1)CC1(O)CCCN(CC(C)(C)C)C1=O` (stereo not given): the Percent Effect was found to be 17.9%.
For `N#CC1(C(=O)Nc2ccc(OC(F)F)cc2)CCCC1`, the Percent Effect was -2.03%.
On to `COc1cccc2c1OCC(C(=O)N1CCN(S(C)(=O)=O)CC1)C2` (stereo not given), for which the Percent Effect came out at 14.3%.
The same measure, in the same setting: in the case of `COc1cccc2c1OCC(CNC(=O)CCCN1CCOCC1)C2` (stereo not given) it was 5.01%.
On to `COc1ccc(C(O)CNC(=O)NCc2csc(C)n2)cc1` (stereo not given), for which the Percent Effect was -23.7%.
Turning to `Cn1cnc2c(N3CCCC3)nc(C3CCNCC3)cc21`, the Percent Effect was -31.9%.
`CC(Cn1cccn1)NC(=O)Nc1nccs1` (stereo not given): the Percent Effect stood at 2.8%.
Take `Cc1noc([C@H]2CC[C@@H]3[C@@H](CCN3S(C)(=O)=O)O2)n1`: the Percent Effect was -3.33%.
